What all share (experiment): NCI-60 one-dose screen, 48 h (100 = growth as untreated, 0 = no growth, -100 = all killed)
Test [1] concerns HCT-15 colon. To be noted: 10 µM unless noted.
Test [2] has as its system HT29 colon. The note with it: 10 µM unless noted.
Test [3] has as its system SNB-75 CNS. To be noted: 10 µM unless noted.
The subject of test [4] is SNB-19 CNS. The note with it: 10 µM unless noted.
The test system of test [5] is U251 CNS. To be noted: 10 µM unless noted.
Test [6] concerns PC-3 prostate. To be noted: 10 µM unless noted.
For test [7], the system named is SK-MEL-5 melanoma. The note with it: 10 µM unless noted.
In test [8] the test system is UACC-62 melanoma. To be noted: 10 µM unless noted.
Test [9] concerns LOX IMVI melanoma. To be noted: 10 µM unless noted.
For test [10], the system named is SK-MEL-28 melanoma. The note with it: 10 µM unless noted.
Test [11] concerns SK-MEL-2 melanoma. The note with it: 10 µM unless noted.
The subject of test [12] is EKVX NSCLC. To be noted: 10 µM unless noted.
For test [13], the system named is SN12C renal. The note with it: 10 µM unless noted.
In test [14] the test system is UO-31 renal. The note with it: 10 µM unless noted.
Test [15] deals with TK-10 renal. To be noted: 10 µM unless noted.
The subject of test [16] is ACHN renal. The note with it: 10 µM unless noted.
The test system of test [17] is CAKI-1 renal. The note with it: 10 µM.
Test [18] deals with A498 renal. The note with it: 10 µM unless noted.
Test [19] deals with CCRF-CEM leukemia. The note with it: 10 µM unless noted.
Test [20] has as its system MOLT-4 leukemia. To be noted: 10 µM unless noted.

Compounds without any hit were thinned out: in the full panel of roughly 83,000, 20% have a hit.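 Assay: single dose, 48 h. Readout: percent growth (0 = no net growth; negative = cell death). Active: <10.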 A number with no mark means an inactive call. Active and inactive are the calls of the source.

With `CC1COc2c(N3CCN(C)CC3)c(F)cc3c(=O)c(C(=O)N/N=C/c4cc[nH]c4)cn1c23` (stereo unspecified), the growth in [1] is 47.1%; in test [2], 14.6%; in test [3], 74.4%; in [4], 9.01% (active); in test [5], -41.6% (active); in [6] it was 27.9%. In addition, the growth in test [7] is 25.3%; in test [8], 76%; in [9] it was -88.5% (active); in test [10], 57.3%; in test [11], 83.5%; in test [12] it was 33.3%. The growth in [13] was 49.3%; in [14], 54%; in [15] it was 87.8%; in test [16], 43.8%; in test [17], 47.6%; in [18] it was 40.6%. Further, the growth in [19] was -35.9% (active); in test [20], 9.4% (active).

For `COc1ccc(S(=O)(=O)NCCCNc2nccc(-n3cnc4ccccc43)n2)cc1`, the growth is 92.3% in test [1]; 99.7% in test [2]; 88.2% in test [3]; 100% in [4]; 94.5% in test [5]; 89.7% in test [6]. For the same molecule, the growth is 70.1% in [7]; 76.3% in test [8]; 93.4% in test [9]; 106% in [10]; 103% in [11]; 84.4% in test [12]. The growth in test [13] was 92.4%; in test [14] it was 67.2%; in test [15] it was 103%; in test [16], 88.2%; in test [17], 68.8%; in test [18], 81.9%. For the same molecule, the growth is 91.4% in [19] and 77% in test [20].

For `CCCCCCNC(=O)Oc1ccc(/C(=C(/C)c2ccc(Cl)cc2)c2ccc(OCCN3CCCC3)cc2)cc1`, the growth in [1] was 0.291% (active); in test [2], -17.7% (active); in test [3] it was 67.2%; in [4], 45%; in test [5] it was 29.6%; in test [6] it was 37.5%. The growth in [7] was 14.9%; in test [8], 20.8%; in test [9] it was -98.6% (active); in [10], -49.4% (active); in test [11], 78%; in [12], 53.4%. The growth in test [13] was 50.4%; in test [14], 18.1%; in [15] it was 86%; in test [16] it was 37.5%; in [17], 55.3%; in test [19], 4.42% (active).

Regarding `COCCC[C@H]1O[C@@](O)([C@H](C)[C@@H]2CC(OC)C(O)/C=C(C)/C=C(C)/C=C(\C)C(OC3O[C@@H](C)[C@H](O)C(O)[C@@H]3O)C(C)/C=C(C)/C=C(OC)/C=C(\C)C(=O)O2)C(OC)C(O)[C@]1(C)O[C@H]1C[C@@H](O)[C@H](O[C@H]2C[C@](C)(O)[C@H](O)C(C)O2)C(C)O1` (stereo partly specified), the growth is 57.5% in [1]; 67% in test [2]; 35.3% in test [3]; 38.8% in test [4]; 47% in test [5]; 27.8% in [6]. Further, the growth in test [7] was 7.32% (active); in test [8] it was 58.4%; in test [9], 76.4%; in [10], 84.2%; in [11], 50.6%; in [12], 21.6%. Further, the growth in test [13] was 68.3%; in [14], 25.7%; in test [15] it was 49.9%; in test [16] it was 67.7%; in [17], 73.8%; in test [18] it was 56%. Moreover, the figures for the growth in [19] and in [20] were 53.9% and 47.8%, respectively.

Turning to `COc1ccc(NC2=C(Cl)C(=O)C(C)=C(C)C2=O)cc1`, the growth in test [1] is 94.8%; in [2], 106%; in [3], 71.7%; in [4], 95.2%; in test [5] it was 88.6%; in test [6] it was 74.7%. Moreover, the growth in test [7] was 97.7%; in test [8] it was 91%; in test [9], 65.8%; in [10], 103%; in test [11], 89.6%; in [12], 31.4%. Moreover, the growth is 87.7% in test [13]; 89.9% in test [14]; 149% in test [15]; 88.8% in [16]; 91.5% in test [17]; 83.3% in test [18]. For the same molecule, the growth in [19] was 2.14% (active); in test [20], 21.8%.

Consider `C=C(C)[C@@H]1CC[C@]2(C(=O)NCCCN(CCC#N)CCC#N)CC[C@]3(C)[C@H](CC[C@@H]4[C@@]5(C)CCC(=O)C(C)(C)[C@@H]5CC[C@]43C)[C@@H]12`, for which the growth in test [1] was 96.4%; in [2], 106%; in [3], 99.9%; in [4], 88.9%; in test [5] it was 97.7%; in test [6] it was 93.1%. Moreover, the growth was 99.1% in test [7]; 88.3% in [8]; 99.3% in [9]; 104% in test [10]; 102% in test [11]; 104% in test [12]. Also, the growth was 94.3% in [13]; 95.1% in test [14]; 101% in [15]; 99.9% in test [16]; 75% in test [17]; 103% in test [19]. Also, the growth in test [20] was 88.1%.

Consider `CCOC(=O)c1c(NC(=O)c2ccc(F)cc2F)sc2c1CCC(=O)C2`, for which the growth in test [1] is 80.6%; in test [2], 103%; in test [3] it was 94.3%; in test [4] it was 67.2%; in [5], 53.5%; in test [6] it was 93.7%. Moreover, the growth was 98.5% in test [7]; 83.4% in test [8]; 80.7% in test [9]; 112% in test [10]; 98.3% in test [11]; 97.7% in [12]. Besides, the growth is 99% in test [13]; 83.8% in test [14]; 124% in [15]; 95.6% in test [16]; 80.1% in [17]; 98.2% in [19]. The growth in [20] is 95.8%.

For `O=C(CSc1nnc(-c2ccc(Cl)cc2)n1-c1ccccc1)Nc1ccc(F)cc1`, the growth in [1] is 94.6%; in [2], 87%; in test [3], 117%; in test [4] it was 59.7%; in [5] it was 6.66% (active); in test [6], 99.9%. Moreover, the growth in test [7] is 96.4%; in [8] it was 82.4%; in [9] it was 49.2%; in test [10] it was 95.8%; in [11], 111%; in [12], 90.6%. For the same molecule, the growth in test [13] is 62.6%; in test [14] it was 97.5%; in [15], 88.7%; in [16], 24.7%; in test [17], 70.9%; in test [18], 69.8%. Moreover, the figures for the growth in test [19] and in test [20] were 91.8% and 103%, respectively.

(Values after PubChem BioAssay (NCI).)
